# SW480 rerep: induces DNA re-replication in SW480 colon adenocarcinoma cells. SW480 DNA re-replication, Hoechst DNA content imaging, 48 h. Potency, µM (doses to about 46.1 µM), inactives show at the top dose re-replication activation, hits mostly activators. 1.8% of 340,000 active. AID 624297; note: potency is the fitted concentration of half-maximal effect; % of control where 0% means no effect; nearly all actives have a fitted effect of over 55% in size
#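 Cells (250 per well) received 23 nL compound or DMSO by pin tool and were kept 48 hr at 37 C, 5% CO2. Nuclei were then stained with Hoechst for 40 min and scanned for DNA content.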
# KB-V1 MDR tox: KB-V1 MDR subline cytotoxicity; KB-V1 MDR cells viability, CellTiter-Glo, 72 h; Potency, µM (doses to about 46.1 µM), most hits filed as cytotoxic; 3.4% of 400,000 active; note: potency is the fitted concentration of half-maximal effect; % is set by controls: 0 for no effect and ±100 for the full control effect; nearly all actives have a fitted effect of over 60% in size
#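 KB-V1, DMEM (no phenol red) + 10% FBS; cpd pin-transferred, titration series; 72 h, 37 degrees C; CellTiter-Glo, luminescence. Data normalized, curve-fit.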
# MCF10A rereplic: DNA re-replication induction in MCF 10a cells. MCF 10A DNA re-replication, Hoechst nuclear intensity, 48 h. Potency, µM (top dose mostly 46.1 µM), without a hit: top-dose activity, positive = re-replication, usual class: activators. 2.9% of 350,000 active. AID 624296; note: potency is the fitted concentration of half-maximal effect; % of control where 0% means no effect; nearly all actives have a fitted effect of over 50% in size
# KB-3-1 tox: kills parental KB-3-1 adenocarcinoma cells. KB-3-1 viability, CellTiter-Glo ATP luminescence, 72 h. Potency, µM (titrated, usually from 46.1 µM), actives largely listed as cytotoxic. 1.4% of 400,000 active. AID 1347075; note: potency is the fitted concentration of half-maximal effect; % is set by controls: 0 for no effect and ±100 for the full control effect; nearly all actives have a fitted effect of over 60% in size
#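 Parental KB-3-1 adenocarcinoma cells in phenol-red-free DMEM with 10% FBS were pin-treated with compounds at several concentrations, incubated 72 h at 37 °C, and viability read by CellTiter-Glo luminescence; concentration-effect curves were fitted after normalization.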
# D3 antag: blocks the human D3 dopamine receptor | D3R cells, DiscoveRx beta-arrestin luminescence, antagonist mode; hits give low values | max response, negative = inhibition, % | 2.5% of 360,000 active; in the data active = max response below about -50%; inconclusive = no clear call, values can overlap the other calls; note: % is set by controls: 0 for no effect and ±100 for the full control effect
# Target sequence (P35462 whole entry, looked up): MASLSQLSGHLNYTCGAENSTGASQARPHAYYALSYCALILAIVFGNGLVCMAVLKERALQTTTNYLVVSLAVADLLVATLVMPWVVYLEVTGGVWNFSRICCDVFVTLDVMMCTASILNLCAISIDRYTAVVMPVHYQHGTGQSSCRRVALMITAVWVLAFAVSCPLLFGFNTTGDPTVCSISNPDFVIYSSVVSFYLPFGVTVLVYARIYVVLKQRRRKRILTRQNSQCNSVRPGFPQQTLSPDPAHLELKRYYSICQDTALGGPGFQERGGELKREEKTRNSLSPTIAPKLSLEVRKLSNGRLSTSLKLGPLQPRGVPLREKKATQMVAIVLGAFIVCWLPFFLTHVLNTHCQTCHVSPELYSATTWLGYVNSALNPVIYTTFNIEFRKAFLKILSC
#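 Cells plated overnight at 1500 cells/well, then exposed to library compounds with dopamine controls for 90 minutes at 37 degrees C. DiscoveRx reagent added for 30–60 minutes at room temperature; luminescence read, quantitative HTS format.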
# DRD3 agonist: D3 dopamine receptor (human) agonism; P35462; D3R DiscoveRx beta-arrestin cells, luminescence, 90 min; max activation, %; 0.58% of 410,000 active; in the data active = max activation above about 30%; note: 0% is about no effect
#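 Agonist-mode cell screen: cells plated at 1500/well and incubated overnight at 37 °C, then exposed to library compounds for 90 min at 37 °C. Detection reagent was added for 30–60 min at room temperature, and luminescence was read.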
# * marks the source's active call; other numbers are inactive results; i = inactive; ? = inconclusive; . = no result given; [ ] = another dose, or the depositor's remark. In the library only some 8.9% were active in any assay of this set; here they are far more common. Unless noted, calls come from the whole dose curve; as a rule, active = well fitted curve in the direction sought with a large enough effect; inconclusive = small, poorly fitted or top-dose-only effect, or another doubt; inactive = no such curve, though single readings can be large; an effect the other way counts as inactive or inconclusive.
SMILES,SW480 rerep,KB-V1 MDR tox,MCF10A rereplic,KB-3-1 tox,D3 antag,DRD3 agonist
CC(=O)C1=C(C)NC(SCC(=O)c2ccc(Cl)cc2)=C(C#N)C1c1ccco1 (centres undefined),-4%,21µM*,12%,i,16,15
COc1cc(NC(=O)c2ccccc2F)ccc1NC(=O)c1cc2ccccc2o1,?,i,2.3µM*,i,-1,9
C=CCn1c(SCc2ccc(F)cc2)nc2c1c(=O)[nH]c(=O)n2C,-21%,i,-5%,i,34,5
O=C1CC(c2nc(-c3cccc(Cl)c3)no2)CN1c1ccc2c(c1)OCCO2 (centres undefined),.,?,.,i,.,8
Clc1cnc(N/N=C/c2cccs2)c(Cl)c1,1%[9.22 µM],?,0%,?,32,-7
CCCCNC(=O)C1(C)CCCCN1Cc1ccc2ccccc2c1 (centres undefined),.,?,.,?,0,-9
CSCCC(NS(=O)(=O)c1ccc(Cl)cc1)C(=O)OCc1c(Cl)cccc1Cl (centres undefined),?,7.3µM*,16µM*,?,17,-7
CCc1ccc2c(CN3CCC(C(=O)OC)CC3)cc(=O)oc2c1,0%,i,4%,i,50,100*
COc1ccc(CCNC(=O)C2CCCN(c3ncccn3)C2)cc1 (centres undefined),-3%,?,6%,i,2,0
COc1cc(NC(=O)Cc2nn(C)c(=O)c3ccccc23)cc(OC)c1OC,-8%,15µM*,6%,i,19,5
CCOCCCn1c(=NC(=O)c2cccs2)c(C#N)cc2c(=O)n3cccc(C)c3nc21,?,?,9.2µM*,i,74,4
CCCCCNc1nc(NCCCO)c(C#N)c2c1CN(C)CC2,-2%,?,-11%,i,-7,-9
CN(C)c1ccc(C(CNS(=O)(=O)c2ccc(F)cc2)c2c[nH]c3ccccc23)cc1 (centres undefined),12%,?,21µM*,?,2,2
Cc1ccc(C(=O)OCC(=O)N(Cc2ccccc2)C(C)C)cc1C,2%,21µM*,-2%,i,-15,-2
O=C(Nc1cc(Cl)ccc1N1CCOCC1)c1cccnc1,-3%,i,-2%,i,-1,-3
CCOc1ccc(NC(=O)CC2C(=O)N(c3ccc(C)cc3)C(=O)N2C2CCCCC2)cc1 (centres undefined),.,i,.,i,.,-1
COc1cc(OC)cc(C(=O)Oc2ccc(/C=N/Nc3nc4ccccc4s3)cc2OC)c1,19%,?,?,i,13,20
CC[C@@]12C(=O)N(c3ccc(OC)cc3)C(=O)N1[C@H](c1cccc(C)c1)[C@@H]1C(=O)N(Cc3ccccc3)C(=O)[C@@H]12,-7%,?,-2%,i,7,45*
O=C(Nc1ccc(Cl)cc1)C(Cl)C(=O)c1ccccc1 (centres undefined),?,i,?,i,-52*,-29
CSc1ccc(CN2CCC(C)(Oc3ccccc3F)C2)cc1 (centres undefined),.,i,.,i,-57*,-11
CCOc1ccc(NC(=O)c2cc(OC)nc3ccccc23)cc1,?,?,23µM*,1.2µM*,-4,-5
COc1ccc(-c2csc(N(CCc3ccccc3)C(=O)COc3ccccc3)n2)cc1,0%,16µM*,7%,i,15,7
C=CCNC(=O)c1ccccc1NC(=O)c1ccc(Cl)c(S(=O)(=O)Nc2cc(C)ccc2C)c1,-3%,21µM*,-2%,i,9,9
CC(=O)c1ccc(NC(=O)N2CCN(c3cccc(Cl)c3)CC2)cc1,-1%,23µM*,?,i,29,1
CCOC(=O)c1cccc(NC(=O)CCn2nc(C)c3c(C)n(-c4ccccc4)nc3c2=O)c1,.,i,.,i,.,-8
NC1=NC(=O)CC(C(=O)NCc2ccccc2)S1 (centres undefined),-2%,i,1%,i,7,-2
Cn1cc(/C=N/n2cnc3scc(-c4ccccc4)c3c2=O)c2ccccc21,15µM*,2.1µM*,?,5.2µM*,11,1
S=C1SCN(Cc2cccnc2)CN1Cc1cccnc1,?,?,13µM*,?,11,11
